± gives the standard deviation of the averaged measurements.
Tested on: E. coli BW25113 marRABp lux reporter
Experiment: promoter activity interaction Z-score (Lux/OD deviation from empty-vector control); higher = stronger promoter induction by the compound
Procedure: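 E. coli BW25113 (wild type or ΔmarA/ΔsoxS/Δrob) carrying pTU175 luxCDABE promoter reporters was grown in LB in 384-well plates at 37°C with each of 94 compounds at 4 two-fold concentrations, in biological duplicates. Luminescence and OD600 were read every 30 min for 12 h and integrated as AUC over 8 h (0-8 h WT, 1-9 h mutants). Lux AUC was divided by OD AUC; the interaction score is the residual of a Huber robust fit of each promoter against the empty-vector control, then Z-transformed per promoter.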

Compound | promoter activity interaction Z-score (0.062 µg/ml, genetic background: wild type) | promoter activity interaction Z-score (0.062 µg/ml, genetic background: ΔmarA) | promoter activity interaction Z-score (0.062 µg/ml, genetic background: Δrob) | promoter activity interaction Z-score (0.062 µg/ml, genetic background: ΔsoxS) | promoter activity interaction Z-score (0.12 µg/ml, genetic background: wild type) | promoter activity interaction Z-score (0.12 µg/ml, genetic background: ΔmarA) | promoter activity interaction Z-score (0.12 µg/ml, genetic background: Δrob) | promoter activity interaction Z-score (0.12 µg/ml, genetic background: ΔsoxS) | promoter activity interaction Z-score (0.25 µg/ml, genetic background: wild type) | promoter activity interaction Z-score (0.25 µg/ml, genetic background: ΔmarA) | promoter activity interaction Z-score (0.25 µg/ml, genetic background: Δrob) | promoter activity interaction Z-score (0.25 µg/ml, genetic background: ΔsoxS) | promoter activity interaction Z-score (0.49 µg/ml, genetic background: wild type) | promoter activity interaction Z-score (0.49 µg/ml, genetic background: ΔmarA) | promoter activity interaction Z-score (0.49 µg/ml, genetic background: Δrob) | promoter activity interaction Z-score (0.49 µg/ml, genetic background: ΔsoxS) | promoter activity interaction Z-score (11.9 µg/ml, genetic background: wild type) | promoter activity interaction Z-score (11.9 µg/ml, genetic background: ΔmarA) | promoter activity interaction Z-score (11.9 µg/ml, genetic background: Δrob) | promoter activity interaction Z-score (11.9 µg/ml, genetic background: ΔsoxS) | promoter activity interaction Z-score (23.7 µg/ml, genetic background: wild type) | promoter activity interaction Z-score (23.7 µg/ml, genetic background: ΔmarA) | promoter activity interaction Z-score (23.7 µg/ml, genetic background: Δrob) | promoter activity interaction Z-score (23.7 µg/ml, genetic background: ΔsoxS) | promoter activity interaction Z-score (47.4 µg/ml, genetic background: wild type) | promoter activity interaction Z-score (47.4 µg/ml, genetic background: ΔmarA) | promoter activity interaction Z-score (47.4 µg/ml, genetic background: Δrob) | promoter activity interaction Z-score (47.4 µg/ml, genetic background: ΔsoxS) | promoter activity interaction Z-score (94.8 µg/ml, genetic background: wild type) | promoter activity interaction Z-score (94.8 µg/ml, genetic background: ΔmarA) | promoter activity interaction Z-score (94.8 µg/ml, genetic background: Δrob) | promoter activity interaction Z-score (94.8 µg/ml, genetic background: ΔsoxS)
CN(C)c1ccc(O)c2c1C[C@H]1C[C@H]3[C@H](N(C)C)C(O)=C(C(N)=O)C(=O)[C@@]3(O)C(O)=C1C2=O [Minocycline] | -0.0844 ± 0.21 | 0.0361 ± 0.21 | 0.129 ± 0.094 | -0.0813 ± 0.0076 | 0.341 ± 0.081 | 0.0649 ± 0.098 | 0.115 ± 0.4 | 0.221 ± 0.22 | 0.449 ± 0.55 | 0.264 ± 0.17 | 0.436 ± 0.19 | 0.173 ± 0.13 | 3.58 ± 0.53 | 3.1 ± 1.2 | 1.07 ± 0.62 | 2.67 ± 0.47 | – | – | – | – | – | – | – | – | – | – | – | – | – | – | – | –
NCCc1ccc(O)c(O)c1 [Dopamine] | – | – | – | – | – | – | – | – | – | – | – | – | – | – | – | – | 0.0994 ± 0.32 | -0.339 ± 0.18 | -0.285 ± 0.05 | -0.021 ± 0.064 | -0.265 ± 0.15 | 0.159 ± 0.52 | 0.121 ± 0.22 | -0.3 ± 0.046 | 0.113 ± 0.12 | -0.369 ± 0.073 | -0.155 ± 0.3 | -0.126 ± 0.099 | -0.305 ± 0.37 | 0.217 ± 1.1 | -0.642 ± 0.091 | -0.61 ± 0.21

Source: the supplement of paper PMC12282887
